# “And” between values parts separate entries of the source, which are not always exact repeats. Equal entries are not always repeated. The panel holds about 83,000 compounds, 20% with a hit somewhere; the sample as a whole holds those more often.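 Note: values are percent growth. 100 is the growth of untreated cells, values between 100 and 0 indicate rising inhibition; between -100 and 0 indicates cell death.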 The source made the active and inactive calls. Where a SMILES comes first, the peptide text is derived from it. The star is where a group is joined. Trt = c1ccc(C(c2ccccc2)(c2ccccc2)*)cc1; Cbz = O=C(OCc1ccccc1)*
# Tested on: IGROV1 ovarian
# Assay: NCI-60 one-dose screen, 48 h (100 = growth as untreated, 0 = no growth, -100 = all killed)
# Settings: 10 µM
# Procedure: Growth inhibition of the IGROV1 human tumor cell line is measured as a screen for anti-cancer activity. Cells are grown in 96 well plates and exposed to the test compound for 48 hours. Compounds are tested at a single concentration, which is 10^-5 M for most compounds. The reported endpoint is percent growth (GI% or GIPRCNT), where numbers from 0 - 100% represent growth inhibition, and numbers from -100% - 0 represent cell death. For example, a value of 40 represents 60% growth inhibition. A value of 0 means no net growth occurred over the course of the experiment. A value of -40 indicates 40% of cells at the beginning of the experiment died by the end of the experiment. A value of -100 means all cells are dead at the end of the experiment.
# NCI-60 Human Tumor Cell Lines Screen was performed using the standard one-dose NCI protocol, which is described in more detail at https://dtp.cancer.gov/discovery_development/nci-60/default.htm.
# Compounds with GIPRCNT values below 10 were considered active. Activity score was based on GIPRCNT using the following formula: […]
# Score is 0 for GIPRCNT values of 100 or above, 50 for GIPRCNT values of 0, and 100 for GIPRCNT values of -100.
row,SMILES,growth
1,CN(C)C(=O)c1ccc(SC(=S)NCc2ccccc2)cc1,116% (inactive)
2,O=C(O)c1c(Cl)c(Cl)c(Cl)c(Cl)c1-c1c2cc(I)c(=O)c(I)c-2oc2c(I)c(O)c(I)cc12,105% (inactive) and 80.5% (inactive) and -7.13% (active)
3,O=C(Nc1cccc(Br)c1)Oc1cccc2cccnc12,106% (inactive)
4,O=C(Nc1c(Cl)cccc1Cl)Oc1cccc2cccnc12,27% (inactive)

# Same assay, conditions: 10 µM unless noted
row,SMILES,growth
1,CCCCCCCCCCCCCCCC[N+](C)(CCO)Cc1cnc[nH]1 (stereo not given),-54.5% (active)
2,CCCCCC(CCCCC)C(=O)O,96.3% (inactive)
3,O=C(O)c1ccc2c3c(ncnc13)-c1ccccc1C2=O,83.4% (inactive)
4,CC(=O)Nc1cccc2cc(O)ccc12,97.2% (inactive) and 123% (inactive)
5,CCOC(=O)/C(=C\c1ccc(-c2ccccc2)cc1)C(C)=O,101% (inactive)
6,CCN(CC)CCOc1ccc(-c2nc3cc(Cl)ccc3s2)cc1,-27.3% (active)
7,Nc1nc(N)c2nc(CNc3ccc(C(=O)NC(CCC(=O)O)C(=O)O)cc3)cnc2n1 (stereo not given),36.9% (inactive) and 34.9% (inactive)
8,N#CC1C(=O)SC2c3ccccc3C(=O)c3ccccc3C12 (stereo not given),110% (inactive)
9,NC1=CC(=O)c2ccccc2C1=O,90.8% (inactive)
10,CCC(c1cccc(O)c1)C(CC)c1cccc(O)c1 (stereo not given),72.4% (inactive)
11,CN(C)CCOc1ccc2c(c1)C(=O)/C(=C\c1ncc([N+](=O)[O-])n1C)C2,-47.7% (active)
12,N#CSCc1ccc(CSC#N)c(Cl)c1,91.2% (inactive)
13,CCCCCCCCCCCCCCCCCCOP(=O)([O-])OC1CC[N+](C)(C)CC1,-61.7% (active)
14,Oc1ccc(/C=N/NC(=S)Nc2ccccc2)nc1,23.2% (inactive)
15,CN(C)c1ccc(C(=C2C=CC(=[N+](C)C)C=C2)c2ccc(N(C)C)cc2)cc1 (tested in a mixture with another compound),-63.8% (active)
16,Cc1ccc2c(ccc3c[n+]4c5ccccc5ccc4n32)c1,27% (inactive)

row,SMILES,growth
1,O=[N+]([O-])c1ccc(N=Nc2ccc(O)cc2O)cc1,76.5% (inactive)
2,CC(=O)C(=Cc1ccc(C=C(C(C)=O)C(C)=O)cc1)C(C)=O,48.6% (inactive)
3,O=C1NC(=O)/C(=C/C=C/c2ccccc2)S1,-6.36% (active)
4,O=C(Nc1ccccc1)c1cc(Cl)ccc1O,58.9% (inactive)
5,CC1=CC(O)C2CC1C2(C)C (stereo not given),101% (inactive) and 99.3% (inactive)
6,CCCCCCCCCCCCCCCCOP(=O)([O-])OCC[N+](C)(C)C,21.3% (inactive)
7,O=C(Nc1ccc(F)cc1)ON=C1CCCCC1,102% [100 µM] (inactive)
8,Cc1ccnc2c1ccc1c(C)ccnc12,23.8% (inactive)
9,COC(=O)C(CSC(c1ccccc1)(c1ccccc1)c1ccccc1)NC(=O)C(CC(N)=O)NC(=O)OCc1ccccc1 (stereo not drawn) (Cbz-Asn-Cys(Trt)-OMe; configuration not given here),48.6% (inactive)
10,O=C1OCc2cccc3cccc1c23,102% (inactive)
11,Cc1ccc(C(=Nc2ccccc2)N=P(c2ccccc2)(c2ccccc2)c2ccccc2)cc1,-68.5% (active)
12,CCN(CC)CC(C)(C)C(=O)/C=C/c1ccc(Cl)c(Cl)c1,-7.68% (active)
13,CC(=Nc1ccc(N(C)C)cc1)c1ccccc1,58.8% (inactive)
14,COc1ccccc1/C=C\C(=O)c1ccccc1,64.4% (inactive)
15,C=CCOc1ccc(N=NC(C#N)C#N)cc1,53.3% (inactive)
16,Cc1ccnc(NC(c2ccccc2)c2ccc3cccnc3c2O)c1 (stereo not given),36.5% (inactive)

# Same assay, conditions: 100 µM
row,SMILES,growth
1,CN(C)C(=O)c1ccc(SC(=S)NCc2ccccc2)cc1,-28.3% (active)
2,O=C(O)c1c(Cl)c(Cl)c(Cl)c(Cl)c1-c1c2cc(I)c(=O)c(I)c-2oc2c(I)c(O)c(I)cc12,5.19% (active)
3,O=C(Nc1cccc(Br)c1)Oc1cccc2cccnc12,6.09% (active)
4,O=C(Nc1c(Cl)cccc1Cl)Oc1cccc2cccnc12,14.4% (inactive)
